# In PubChem BioAssay (Tox21):
# Results filed as inconclusive are left out. Calls of active or inactive are those of the source. Calls come from the whole dose curve; as a rule, active = well fitted inhibition curve with a large enough effect in the signal ratio in the repeat runs (not every such curve was filed as active); inconclusive = weak or mixed curves; inactive = flat fitted curve, though single readings scatter; the % refers to the signal ratio.
# Assay: qHTS assay to identify small molecule antagonists of the TGF-beta/Smad signaling pathway (AID 1346924)
# Details: SBE-bla HEK293T, TGF-beta/Smad reporter, beta-lactamase ratio
# Source text: U.S. Tox21 Program National Center for Advancing Translational Sciences [NCATS] NIH Chemical Genomics Center [NCGC] U.S. Environmental Protection Agency [EPA] National Institutes of Environmental Health Sciences [NIEHS] National Toxicology Program [NTP] U.S. Food and Drug Administration [FDA] Tox21 Assay Overview: Transforming growth factor beta (TGF-beta) superfamily consists of a large number of structurally related dimeric proteins that act as hormones or local mediators in regulating a wide range of biological functions. This superfamily includes TGF-betas themselves, the bone morphogenetic proteins (BMPs) and the activins. These ligands induce oligomerization of serine/threonine receptor kinases and phosphorylate the cytoplasmic signaling molecules of Smad protein family. CellSensor SBE-bla HEK 293T cell line (Life Technologies, Carlsbad, CA), responsive to TGF-beta was used to screen Tox21 10K compound library for identification of agonists/antagonists of the Smad signaling pathway. […]
# Tox21 Assay Protocol Summary: SBE-bla HEK 293T cells were dispensed at 4,000/well in 5 uL of assay medium into black wall/clear-bottom 1536-well plates using a Multidrop Combi (ThermoFisher Scientific, Waltham, MA) dispenser. […] Fluorescence intensity (405 nm excitation, 460 nm and 530 nm emissions) was measured using an Envision plate reader (PerkinElmer, Shelton, CT).
# Potency is the fitted concentration of half-maximal effect.
row,Structure (SMILES),Potency
1,CCCCCCCCCCCC[N+](C)(C)CCOc1ccccc1,50.9 µM (active)
